# From the supplement of paper PMC8728848
# Many of the other results were omitted from the sample, so the strongest signals are more common in it than they were.
# Experiments:
# Test in all cases: glycan array binding signal (z-score within array); higher = stronger binding
# Details in all cases: glycan notation: IUPAC condensed, linker removed
# [1] = target: Gal(b1-4)GlcNAc(b1-3)[Gal(b1-4)GlcNAc(b1-6)]Gal(b1-4)GlcNAc
# How it was run: (§1)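 Negative Z-scores can be read as non-binding. The Z-score is calculated within each array and then averaged across arrays of one protein sequence at different concentrations or buffers and across linkers. Arrays, 3228 in all, were curated from the Consortium for Functional Glycomics database and kept only where the protein sequence was available.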
# [2] = target: Gal3S(b1-4)[Fuc(a1-3)]Glc6S
# How it was run: as §1
# [3] = target: GalNAc(b1-4)GlcNAc(b1-2)Man(a1-3)[GalNAc(b1-4)GlcNAc(b1-2)Man(a1-6)]Man(b1-4)GlcNAc(b1-4)GlcNAc
# How it was run: as §1
# [4] = target: GlcNAc(a1-4)Gal(b1-4)GlcNAc
# How it was run: as §1
# [5] = target: GlcNAc(b1-2)[GlcNAc(b1-4)]Man(a1-3)[GlcNAc(b1-2)Man(a1-6)]Man(b1-4)GlcNAc(b1-4)GlcNAc
# How it was run: as §1
# [6] = target: GlcNAc(b1-3)Gal(b1-4)GlcNAc(b1-3)Gal(b1-4)GlcNAc(b1-3)Gal(b1-4)GlcNAc(b1-3)Gal(b1-4)GlcNAc(b1-2)[GlcNAc(b1-3)Gal(b1-4)GlcNAc(b1-3)Gal(b1-4)GlcNAc(b1-3)Gal(b1-4)GlcNAc(b1-3)Gal(b1-4)GlcNAc(b1-6)]Man(a1-6)[GlcNAc(b1-3)Gal(b1-4)GlcNAc(b1-3)Gal(b1-4)GlcNAc(b1-3)Gal(b1-4)GlcNAc(b1-3)Gal(b1-4)GlcNAc(b1-2)Man(a1-3)]Man(b1-4)GlcNAc(b1-4)[Fuc(a1-6)]GlcNAc
# How it was run: as §1
# GlcNAc(b1-3)GalNAc = target: GlcNAc(b1-3)GalNAc
# How it was run: as §1
# [7] = target: GlcNAc(b1-3)[GlcNAc(b1-4)][GlcNAc(b1-6)]GlcNAc
# How it was run: as §1
# [8] = target: GlcNAc(b1-3)[GlcNAc(b1-6)]GalNAc
# How it was run: as §1
# Kdn(a2-3)Gal(b1-4)Glc = target: Kdn(a2-3)Gal(b1-4)Glc
# How it was run: as §1
# MurNAc(b1-4)GlcNAc = target: MurNAc(b1-4)GlcNAc
# How it was run: as §1
# [9] = target: Neu5Ac(a2-3)Gal(b1-3)GalNAc
# How it was run: as §1
# [10] = target: Neu5Ac(a2-3)Gal(b1-3)GalNAc(b1-4)[Neu5Ac(a2-3)]Gal(b1-4)Glc
# How it was run: as §1
# [11] = target: Neu5Ac(a2-3)Gal(b1-3)GlcNAc(b1-2)Man(a1-3)[Neu5Ac(a2-3)Gal(b1-3)GlcNAc(b1-2)Man(a1-6)]Man(b1-4)GlcNAc(b1-4)GlcNAc
# How it was run: as §1
# [12] = target: Neu5Ac(a2-3)Gal(b1-3)GlcNAc(b1-2)[Neu5Ac(a2-3)Gal(b1-3)GlcNAc(b1-4)]Man(a1-6)[Neu5Ac(a2-3)Gal(b1-3)GlcNAc(b1-2)Man(a1-3)]Man(b1-4)GlcNAc(b1-4)GlcNAc
# How it was run: as §1
# [13] = target: Neu5Ac(a2-3)Gal(b1-3)GlcNAc6S
# How it was run: as §1
# [14] = target: Neu5Ac(a2-3)Gal(b1-3)[Fuc(a1-4)]GlcNAc
# How it was run: as §1
# [15] = target: Neu5Ac(a2-3)Gal(b1-3)[Fuc(a1-4)]GlcNAc(b1-3)Gal(b1-4)[Fuc(a1-3)]GlcNAc
# How it was run: as §1
# [16] = target: Neu5Ac(a2-3)Gal(b1-4)GlcNAc(b1-3)Gal(b1-4)GlcNAc(b1-3)Gal(b1-4)GlcNAc(b1-2)Man(a1-3)[Neu5Ac(a2-3)Gal(b1-4)GlcNAc(b1-3)Gal(b1-4)GlcNAc(b1-3)Gal(b1-4)GlcNAc(b1-2)Man(a1-6)]GalNAc
# How it was run: as §1
# [17] = target: Neu5Ac(a2-3)Gal(b1-4)GlcNAc(b1-6)[Neu5Ac(a2-3)Gal(b1-3)]GalNAc
# How it was run: as §1
# [18] = target: Neu5Ac(a2-6)Gal(b1-4)GlcNAc(b1-2)Man
# How it was run: as §1
# [19] = target: Neu5Ac(a2-6)Gal(b1-4)GlcNAc(b1-2)Man(a1-3)[Neu5Ac(a2-6)Gal(b1-4)GlcNAc(b1-2)Man(a1-6)]Man(b1-4)GlcNAc(b1-4)[Fuc(a1-6)]GlcNAc
# How it was run: as §1
# [20] = target: Neu5Ac(a2-6)GlcNAc(b1-4)GlcNAc
# How it was run: as §1
# [21] = target: Neu5Ac(a2-8)Neu5Ac(a2-8)Neu5Ac
# How it was run: as §1
# [22] = target: Neu5Ac9Ac(a2-3)Gal(b1-3)GlcNAc
# How it was run: as §1
binder,measurement,setting,value
rCnSL-proB (Clitocybe nebularis) (protein) PTFSPIFALLAFLPFGTLASLLPQTQLVFRINPNLPGPNDVFVGYRGTNNVVGAIYERDGIKDTPMNNGADAELGPGSYITDDLFTAQIFASGSAGNNPGTTATVCKIYADGVQWRGAPKGYLPVLYFGNGQAAEQTRQTYLQGLDIPGTAIRFANLAKTPNQGPTAPRQMVVPSGGLQTLLKASCFPANHAALPQVLSYFNVRAALPPGWNIRTGPEFPNWTN,glycan array binding signal (z-score),[1],-0.283
same,glycan array binding signal (z-score),[2],0.549
same,glycan array binding signal (z-score),[3],3.38
same,glycan array binding signal (z-score),[4],-0.308
same,glycan array binding signal (z-score),[5],-0.133
same,glycan array binding signal (z-score),[6],0.742
same,glycan array binding signal (z-score),GlcNAc(b1-3)GalNAc,-0.757
same,glycan array binding signal (z-score),[7],-0.62
same,glycan array binding signal (z-score),[8],-0.668
same,glycan array binding signal (z-score),Kdn(a2-3)Gal(b1-4)Glc,-1.27
same,glycan array binding signal (z-score),MurNAc(b1-4)GlcNAc,-0.477
same,glycan array binding signal (z-score),[9],-0.437
same,glycan array binding signal (z-score),[10],-0.343
same,glycan array binding signal (z-score),[11],3.69
same,glycan array binding signal (z-score),[12],0.146
same,glycan array binding signal (z-score),[13],0.395
same,glycan array binding signal (z-score),[14],-0.555
same,glycan array binding signal (z-score),[15],0.025
same,glycan array binding signal (z-score),[16],4.43
same,glycan array binding signal (z-score),[17],-0.239
same,glycan array binding signal (z-score),[18],0.328
same,glycan array binding signal (z-score),[19],0.037
same,glycan array binding signal (z-score),[20],-0.255
same,glycan array binding signal (z-score),[21],-0.203
same,glycan array binding signal (z-score),[22],-0.873
